Drawing on PubChem BioAssay (NCI), this text covers growth inhibition for nine compounds.

This is part of a sample that, as a whole, favours compounds with a hit. Of some 79,000 tested, about 15% had one in any assay. A number with no mark means an inactive call. Calls of active or inactive are those of the source. Cut-off read from the data, not from the text of the source: active = growth inhibition above about 70%; inactive = the rest.

Test [1] can be described thus: NCI Yeast Anticancer Drug Screen. Data for the rad50 strain (AID 155).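 Note: 0% = growth of vehicle-only cultures of the same strain.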 The following applies: S. cerevisiae rad50 strain growth inhibition, active compounds read high. The essentials: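 Inhibition values express reduced yeast growth in compound-treated cultures relative to vehicle-treated controls.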
Test [2] is described as follows: NCI Yeast Anticancer Drug Screen. Data for the mec2-1 strain (AID 157). As to conditions: S. cerevisiae mec2-1 strain, active compounds read high. The gist of the method: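 mec2-1 yeast strain, carrying an alteration in DNA damage repair or cell cycle control, was exposed to compounds; growth inhibition was measured relative to vehicle-treated controls.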
Test [3] in a line: NCI Yeast Anticancer Drug Screen. Data for the sgs1 mgt1 strain (AID 161).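 Note: 0% = growth of cultures given vehicle only.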 As to conditions: S. cerevisiae sgs1 mgt1 strain, active compounds read high. The gist of the method: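 Compounds are added to genetically altered yeast, and growth is compared with cultures given vehicle alone to give percent inhibition.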
The nature of test [4]: NCI Yeast Anticancer Drug Screen. Data for the cln2 rad14 strain (AID 165).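 Note: 0% = growth equal to vehicle treated cultures.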 The following applies: S. cerevisiae cln2 rad14 strain, active compounds read high. The essentials:
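Yeast carrying cln2 and rad14 alterations (cell cycle control and DNA damage repair) were exposed to compounds. Growth inhibition was measured against vehicle-treated controls.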

Test [5] in a line: NCI Yeast Anticancer Drug Screen. Data for the bub3 strain (AID 167). The following applies: S. cerevisiae bub3 mutant strain, active compounds read high. The essentials: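 Steps: expose the mutant yeast strain to compound; grow alongside vehicle-treated cultures; measure growth; express inhibition against the vehicle cultures.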
The nature of test [6]: NCI Yeast Anticancer Drug Screen. Data for the mlh1 rad18 strain (AID 175). As to conditions: S. cerevisiae mlh1 rad18 strain growth inhibition, active compounds read high. The essentials:
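Growth inhibition of the yeast strain was measured after compound exposure and expressed relative to vehicle-treated controls. The strain carries defined defects in DNA damage repair.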

The mark [7] stands for this setting: at 5.0 µM (retest, dose inferred, filed as 0.5).
The mark [8] stands for this setting: at 50.0 µM (retest, dose inferred, filed as 5.0).

For `CCOP(=O)(OCC)/C(C#N)=C/c1ccccc1Cl`, the growth inhibition in test [1] (setting [7]) was 17%; in test [1] (setting [8]), 74% (active); in test [1] (at 50.0 µM), 82.5% (active); in test [2] (setting [7]) it was -7%; in test [2] (setting [8]), 62%; in test [2] (at 50.0 µM) it was 72.8% (active). The growth inhibition in test [3] (setting [7]) is 2%; in test [3] (setting [8]), 65%; in test [3] (at 50.0 µM) it was 79.8% (active); in test [4] (setting [7]), 10%; in test [4] (setting [8]), 55%; in test [4] (at 50.0 µM) it was 64.8%. The growth inhibition was 0% in test [5] (setting [7]); 74% (active) in test [5] (setting [8]); 72.7% (active) in test [5] (at 50.0 µM); -2% in test [6] (setting [7]); 77% (active) in test [6] (setting [8]); 81.8% (active) in test [6] (at 50.0 µM).
With `O=[C-]CCCCCC[C-]=O.[C-]#[O+].[C-]#[O+].[C-]#[O+].[C-]#[O+].[Fe+6].[Fe+6].[c-]1[c-][c-][cH-][c-]1.[c-]1[c-][c-][cH-][c-]1`, the growth inhibition was 9% in test [1] (setting [7]); 97% (active) in test [1] (setting [8]); 97.9% (active) in test [1] (at 50.0 µM); 13% in test [2] (setting [7]); 97% (active) in test [2] (setting [8]); 98.5% (active) in test [2] (at 50.0 µM). In addition, the growth inhibition was 1% in test [3] (setting [7]); 98% (active) in test [3] (setting [8]); 96.8% (active) in test [3] (at 50.0 µM); 1% in test [4] (setting [7]); 97% (active) in test [4] (setting [8]); 97.8% (active) in test [4] (at 50.0 µM). Moreover, the growth inhibition in test [5] (setting [7]) was -4%; in test [5] (setting [8]), 97% (active); in test [5] (at 50.0 µM), 99% (active); in test [6] (setting [7]), 5%; in test [6] (setting [8]) it was 98% (active); in test [6] (at 50.0 µM), 93.1% (active).
As to `Cc1c(N)nc([C@H](CC(N)=O)NC[C@H](N)C(N)=O)nc1C(=O)N[C@H](C(=O)N[C@H](C)[C@@H](O)CC(=O)N[C@H](C(=O)NC(O[C@@H]1O[C@@H](C)[C@@H](N)[C@@H](O)[C@H]1O)C(O)c1nc(-c2nc(C(=O)NCCCCN)cs2)cs1)[C@@H](C)O)[C@@H](O[C@@H]1O[C@@H](CO)[C@@H](O)[C@H](O)[C@@H]1O[C@H]1O[C@H](CO)[C@@H](O)[C@H](OC(N)=O)[C@@H]1O)c1c[nH]cn1` (some centres not stated), the growth inhibition is 96% (active) in test [1] (setting [7]); 98% (active) in test [1] (setting [8]); 91.7% (active) in test [1] (at 50.0 µM); 98% (active) in test [2] (setting [7]); 98% (active) in test [2] (setting [8]); 92.8% (active) in test [2] (at 50.0 µM). In addition, the growth inhibition was 98% (active) in test [3] (setting [7]); 98% (active) in test [3] (setting [8]); 92.7% (active) in test [3] (at 50.0 µM); 96% (active) in test [4] (setting [7]); 97% (active) in test [4] (setting [8]); 89.8% (active) in test [4] (at 50.0 µM). The growth inhibition is 97% (active) in test [5] (setting [7]); 98% (active) in test [5] (setting [8]); 92.9% (active) in test [5] (at 50.0 µM); 94% (active) in test [6] (setting [7]); 97% (active) in test [6] (setting [8]); 90.2% (active) in test [6] (at 50.0 µM).
As to `O=C(O)c1cc([N+](=O)[O-])c(Cl)c([N+](=O)[O-])c1Cl`, the growth inhibition is 80% (active) in test [1] (setting [7]); 99% (active) in test [1] (setting [8]); 62.8% in test [1] (at 50.0 µM); 82% (active) in test [2] (setting [7]); 99% (active) in test [2] (setting [8]); 42.3% in test [2] (at 50.0 µM). Further, the growth inhibition in test [3] (setting [7]) is 20%; in test [3] (setting [8]) it was 93% (active); in test [3] (at 50.0 µM), 46.9%; in test [4] (setting [7]), 38%; in test [4] (setting [8]), 100% (active); in test [4] (at 50.0 µM), 43.1%. The growth inhibition in test [5] (setting [7]) is 51%; in test [5] (setting [8]), 96% (active); in test [5] (at 50.0 µM) it was 64%; in test [6] (setting [7]), 70% (active); in test [6] (setting [8]) it was 99% (active); in test [6] (at 50.0 µM), 49%.
Turning to `Cn1c(=O)c2[nH]cnc2n(C)c1=O.[CH2-]C(Cc1cccc2cc(C(=O)O)c(=O)oc12)OC.[Hg+2].[OH-]` (configuration not stated), the growth inhibition is 1% in test [1] (setting [7]); 6% in test [1] (setting [8]); 46% in test [1] (at 50.0 µM); -3% in test [2] (setting [7]); 14% in test [2] (setting [8]); 96.7% (active) in test [2] (at 50.0 µM). The growth inhibition was -6% in test [3] (setting [7]); 21% in test [3] (setting [8]); 93.5% (active) in test [3] (at 50.0 µM); 25% in test [4] (setting [7]); -29% in test [4] (setting [8]); 93.2% (active) in test [4] (at 50.0 µM). Also, the growth inhibition in test [5] (setting [7]) is -20%; in test [5] (setting [8]) it was -16%; in test [5] (at 50.0 µM), 96.8% (active); in test [6] (setting [7]) it was -7%; in test [6] (setting [8]), 17%; in test [6] (at 50.0 µM), 98.3% (active).
For the compound `CCOC(=O)C1=C(C)NC(=O)NC1c1ccc(N(CCCl)CCCl)cc1Cl` (configuration not stated), the growth inhibition was 6% in test [1] (setting [7]); 78% (active) in test [1] (setting [8]); 38.6% in test [1] (at 50.0 µM); 46% in test [2] (setting [7]); 59% in test [2] (setting [8]); 44.1% in test [2] (at 50.0 µM). In addition, the growth inhibition in test [3] (setting [7]) is -3%; in test [3] (setting [8]) it was 34%; in test [3] (at 50.0 µM), 24.9%; in test [4] (setting [7]), -8%; in test [4] (setting [8]), 74% (active); in test [4] (at 50.0 µM), -10.8%. For the same compound, the growth inhibition in test [5] (setting [7]) is 13%; in test [5] (setting [8]), 97% (active); in test [5] (at 50.0 µM) it was 92.6% (active); in test [6] (setting [7]), 3%; in test [6] (setting [8]) it was 88% (active); in test [6] (at 50.0 µM) it was 78.5% (active).
As to `CC1([CH2][Hg][I])CS(=O)(=O)CC(C)([CH2][Hg][I])O1` (configuration not stated), the growth inhibition is 99% (active) in test [1] (setting [7]); 98% (active) in test [1] (setting [8]); 95.7% (active) in test [1] (at 50.0 µM); 100% (active) in test [2] (setting [7]); 99% (active) in test [2] (setting [8]); 98% (active) in test [2] (at 50.0 µM). The growth inhibition in test [3] (setting [7]) is 100% (active); in test [3] (setting [8]) it was 99% (active); in test [3] (at 50.0 µM) it was 97.3% (active); in test [4] (setting [7]), 99% (active); in test [4] (setting [8]), 98% (active); in test [4] (at 50.0 µM), 96% (active). Further, the growth inhibition in test [5] (setting [7]) was 100% (active); in test [5] (setting [8]) it was 99% (active); in test [5] (at 50.0 µM) it was 97.8% (active); in test [6] (setting [7]), 99% (active); in test [6] (setting [8]), 98% (active); in test [6] (at 50.0 µM) it was 96.2% (active).
As for `CCCCCCCCCCCCCCCc1cccc(O)c1O`, the growth inhibition in test [1] (setting [7]) is -2%; in test [1] (setting [8]) it was -7%; in test [1] (at 50.0 µM), 51.2%; in test [2] (setting [7]), -2%; in test [2] (setting [8]), 3%; in test [2] (at 50.0 µM), 92.1% (active). The growth inhibition in test [3] (setting [7]) is -1%; in test [3] (setting [8]), 27%; in test [3] (at 50.0 µM) it was 51.5%; in test [4] (setting [7]), -4%; in test [4] (setting [8]), -8%; in test [4] (at 50.0 µM), -5.3%. Besides, the growth inhibition is 1% in test [5] (setting [7]); -4% in test [5] (setting [8]); 48.4% in test [5] (at 50.0 µM); -6% in test [6] (setting [7]); 7% in test [6] (setting [8]); 82.7% (active) in test [6] (at 50.0 µM).
Consider `O=S(=O)(O)O.[Pt].c1ccc([PH+](c2ccccc2)c2ccccc2)cc1.c1ccc([PH+](c2ccccc2)c2ccccc2)cc1.c1ccc([PH+](c2ccccc2)c2ccccc2)cc1`, for which the growth inhibition in test [1] (setting [7]) is 23%; in test [1] (setting [8]), 95% (active); in test [1] (at 50.0 µM), 93.8% (active); in test [2] (setting [7]), 13%; in test [2] (setting [8]), 94% (active); in test [2] (at 50.0 µM), 98.1% (active). In addition, the growth inhibition in test [3] (setting [7]) was 9%; in test [3] (setting [8]), 94% (active); in test [3] (at 50.0 µM) it was 94.3% (active); in test [4] (setting [7]) it was 8%; in test [4] (setting [8]) it was 97% (active); in test [4] (at 50.0 µM), 97.8% (active). In addition, the growth inhibition is -7% in test [5] (setting [7]); 92% (active) in test [5] (setting [8]); 96.7% (active) in test [5] (at 50.0 µM); 39% in test [6] (setting [7]); 95% (active) in test [6] (setting [8]); 95.2% (active) in test [6] (at 50.0 µM).
